A selection: hits, their analogues and other compounds. The true share with any hit is near 2.2%.
TMEM16A inh = inhibitors of mouse TMEM16A calcium-activated chloride channel | HEK293 TMEM16A/YFP iodide influx fluorescence, ionomycin | normalized B-score (activity score, 25-100; higher = stronger inhibition) at 10 µM | hit rate 1.2% among 310,000 | AID 588511 | Q8BHY3;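 active = ratio plate-corrected score three or more library SD toward inhibition, starting fluorescence score within five deviations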;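 also: score derived from kinetic fluorescence span divided by baseline fluorescence per well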
TLR9-MyD88 block = blocks human TLR9 binding to MyD88. CHO BLA complementation TLR9-MyD88, CCF4 FRET ratio. AID 504734. inhibition, % at 4.98 µM. hit rate 0.21% among 340,000. Q9NR96+Q99836;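 active = inhibition above the mean over all tested compounds plus 3 SD, cut at about 21% in these data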;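 also: 0% = DMSO only wells and 100% = clavulanate BLA inhibitor control wells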
TMEM16A act = activates or potentiates the mouse TMEM16A chloride channel; hit rate 0.3% among 340,000; HEK293 TMEM16A/YFP-H148Q/I152L, iodide quench fluorescence; active compounds read low; B-score at 10 µM; AID 623877; Q8BHY3;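 active = fluorescence-ratio B-score plate-corrected deviation score at least 3 library SD below zero, with starting fluorescence score within 5 deviations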;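 also: channel opened by trigger with iodide after compound preincubation; score built on the fluorescence ratio of max minus min over baseline; more negative score means more quench and so TMEM16A activation or potentiation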
GRK2 inh = inhibitors of human GRK2 displacing RNA aptamer; P25098; bead flow cytometry, FAM-aptamer displacement from GRK2; inhibition of aptamer binding, % at 10 µM; hit rate 0.59% among 330,000; AID 488847;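 active = inhibition of aptamer binding above 40%, roughly 3 SD of noise, on plates passing a quality check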;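 also: median bead fluorescence of bound FAM aptamer so fluorescent compounds give negative values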
TLR4 MyD88 comp = TLR4-MyD88 interaction inhibition in cells. HeLa CL3-4 TLR4/MyD88 BLA complementation, FRET ratio. O00206+Q99836. hit rate 0.18% among 200,000. inhibition, % at 8.4 µM; in the data active = inhibition above about 25%;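 also: 0% = vehicle and 100% = reference inhibitor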
NOD2 RIPK2 PPI = blocks binding of human NOD2 to RIPK2; hit rate 0.38% among 360,000; O43353; inhibition, % at 4.98 µM; AID 624267; CHO BLA complementation NOD2-RIPK2, CCF4 ratio; in the data active = inhibition above about 21%;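 also: 0% = vehicle only and 100% = reference blocker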
* marks the source's active call; other numbers are inactive results; i = inactive; · = no result given.

SMILES	TMEM16A inh	TLR9-MyD88 block	TMEM16A act	GRK2 inh	TLR4 MyD88 comp	NOD2 RIPK2 PPI
COc1ccc(-[n+]2c(-c3ccccc3)cc(-c3ccc(C)cc3)cc2-c2ccccc2)cc1	100*	-2	i	0	·	-4
COc1ccc(CN2Cc3cc(N4CCCCC4)ccc3-n3nncc3C2)cc1	·	·	·	·	·	2
O=C(NCCN1CCC2(CC1)C(=O)NCN2c1cccc(F)c1)c1ccc2ccccc2c1	·	·	·	·	·	1
CCC(c1nnnn1-c1ccc(OC)cc1)N1CCC2(CC1)C(=O)NCN2c1ccccc1 (stereo not given)	·	·	·	·	·	6
Cn1cccc1/C=C1\C(=O)NC(=O)N(Cc2ccco2)C1=O	·	-7	i	·	7	1
O=C(C(=C1N(Cc2ccc(Cl)nc2)CCN1Cc1ccc(Cl)nc1)[N+](=O)[O-])C(Cl)Cl	i	-8	i	44*	·	-7
O=C(Nc1ccc(OC(=O)N2CCCCC2)cc1)N1CCOCC1	i	-7	i	5	4	-8
CNc1ccc2nc3ccccc3[n+](C)c2c1	i	5	-5*	0	·	-1
O=C1NC(=O)N(c2ccc3c(c2)OCO3)C(=O)/C1=C/c1cccs1	i	-1	i	44*	11	-7
C[C@@H]1CN([C@H](C)CO)C(=O)CCCn2cc(nn2)CO[C@H]1CN(C)C(=O)Oc1cccc2ccccc12	·	11	·	·	·	7
Cc1cc(OCC(=O)N[C@H](C(=O)O)c2ccccc2)c2c3c(c(=O)oc2c1)CCC3	i	5	-16*	0	·	-4
Cc1ccc2c(c1)Oc1ccccc1N=C2	·	12	·	·	·	-10
Oc1ccccc1-[n+]1c(-c2ccccc2)cc(-c2ccccc2)cc1-c1ccccc1	i	-19	i	0	·	0
CC1Oc2cc3c(-c4c(O)cc(O)c5c(O)c6c(cc45)OC(C)C(C)C6=O)c(O)cc(O)c3c(O)c2C(=O)C1C (stereo not given)	i	14	-9.1*	0	·	-4
Cc1cc(OC(=O)c2cccs2)c2c3c(c(=O)oc2c1)CCCC3	i	7	i	6	-8	-5
CO[C@H]1C=CCCC=CC(=O)O[C@H]([C@H](C)C(=O)CCCC2CC(=O)NC(=O)C2)C(C)=C[C@@H](C)[C@@H]1O	·	·	·	·	·	-8
COc1ccc2c(c1)C13CCN4CC5=CCOC6CC(=O)N2C1C6C5CC43 (stereo not given)	·	·	·	·	·	-35
CCCCCn1c(=O)c(C(=O)Nc2cnccn2)c(O)c2ccccc21	i	2	-6.5*	1	-15	0
Cc1cccc(N2C(=O)NC(=O)/C(=C/c3ccc([N+](=O)[O-])o3)C2=O)c1	i	·	·	44*	6	·
CC(C)(C)n1nnnc1C(CCc1ccccc1)N1CCC2(CC1)C(=O)NCN2c1ccccc1 (stereo not given)	·	·	·	·	·	-2
CCCOC(=O)c1ccc(-[n+]2c(-c3ccccc3)cc(-c3ccccc3)cc2-c2ccccc2)cc1	100*	0	-5.7*	0	·	-6
Cc1cccc(N2C(=O)NC(=O)/C(=C\C=C\c3ccco3)C2=O)c1	i	3	i	4	·	-12
Cc1oc2ccc(OC(=O)N(C)C)cc2c1C(=O)OC(C)C	i	-10	i	0	3	-2
O=C1NCN(c2ccccc2)C12CCN(C(c1cccc3ccccc13)c1nnnn1C1CCCC1)CC2 (stereo not given)	·	·	·	·	·	9
COc1ccc(CNC(C)Cc2cccs2)cc1 (stereo not given)	i	1	-27*	0	2	-7
SMILES	TMEM16A inh	TLR9-MyD88 block	TMEM16A act	GRK2 inh	TLR4 MyD88 comp	NOD2 RIPK2 PPI
[O-]c1ccccc1-[n+]1c(-c2ccccc2)cc(-c2ccccc2)cc1-c1ccccc1	100*	-5	i	2	·	-1
Cc1cc(/C=C2\C(=O)NC(=O)N(Cc3ccccc3)C2=O)c(C)n1-c1ccc(Cl)c(C(=O)O)c1	i	-3	i	100*	-4	3
Cc1ccc(N2C(=O)NC(=O)/C(=C\c3ccoc3)C2=O)cc1	i	-6	-4.6*	10	-13	-2
Cc1ccc(C[n+]2c(-c3ccc(C)cc3)cc(-c3ccc(C)cc3)cc2-c2ccc(C)cc2)cc1	100*	2	i	0	·	13
CC1CCN(S(=O)(=O)c2ccc(NN=C(C#N)C#N)cc2)CC1	100*	·	·	0	11	·
Cc1ccc(-c2cc(-c3ccc(C)cc3)[n+](-c3ccc(C(=O)O)cc3)c(-c3ccc(C)cc3)c2)cc1	i	-7	i	0	·	2
COc1ccc(NC2=NCC(C)S2)cc1 (stereo not given)	i	11	i	0	22	-8
CC1(C)CSC(=NCc2ccccc2)N1	i	14	-6.4*	0	8	-3
CCN(CCO)c1ccc(N=Cc2c(O)n(C)c(=S)[nH]c2=O)cc1	i	·	-10*	1	·	-8
CN1/C(=C\C=C\C2=[N+](C)c3ccc4ccccc4c3C2(C)C)C(C)(C)c2ccccc21	i	·	·	84*	-8	·
CCOC(=O)COc1ccc2c(c1)c(C(C)=O)c(C)n2Cc1ccccc1	i	-4	-5.5*	0	-6	-14
COc1ccc(/C=C2/C(=O)NC(=O)N(Cc3ccco3)C2=O)cc1	i	·	·	82*	-5	·
CCC(=NCc1ccc(F)cc1)c1c(O)n(C)c(=O)n(C)c1=O	100*	0	i	1	1	2
COc1ccc(OC)c(-n2c(O)c(/C=C3\C=Nc4ccccc43)c(=O)[nH]c2=O)c1	i	8	i	3	·	4
O=P(/C=C1\OCc2ccccc21)(Oc1ccccc1)Oc1ccccc1	·	·	·	·	·	-4
COc1ccc(-n2nnnc2C(c2cccs2)N2CCC3(CC2)C(=O)NCN3c2ccccc2)cc1 (stereo not given)	·	·	·	·	·	-20
COc1ccc(OC)c(N2C(=O)/C(=C/c3ccco3)C(=O)NC2=S)c1	i	·	·	100*	·	·
CCN1C(=O)C(=Cc2ccc(N3CCOCC3)o2)C(=O)N(CC)C1=S	i	-6	-5.5*	0	·	6
C=C1C(=O)OC2CC(C)C3C=CC(=O)C3(C)C(O)C12 (stereo not given)	·	8	i	·	·	20
C[n+]1c2ccccc2nc2ccc(NCCO)cc21	i	-11	i	0	·	1
COc1ccc(-c2nc3ccccc3c(=O)n2-c2ccc(OC)cc2)cc1	i	-15	i	0	12	-11
Clc1ccc(C(c2ccc(Cl)cc2)n2cc[n+](CC(OCc3ccc(Cl)cc3Cl)c3ccc(Cl)cc3Cl)c2)cc1 (stereo not given)	i	28*	i	0	·	21
CCn1nc(-c2ccccc2)nc2c(=O)n(C)c(=O)nc1-2	i	7	i	54*	-6	-8

Screening data (PubChem BioAssay)
